The sequences below were run against ZFAND2A (assay: pooled miR-30 sensor sort-seq; sequence = guide strand). Conditions: shRNA.
Also: reference of the scale not given here.

Row | Sequence | sensor-assay potency score (higher = more potent)
1 | TACTGGAAGAAAATCTAGCTGC | 0.313
2 | TCTCTTTCTTCTTGCAGCCCTC | -1.15
3 | TTGGGCACATACCATCTGCAGC | -1.16
4 | TACCATCTGCAGCATCTCTTTC | -0.989
5 | TTACAGAGTGGGCATACTGGGA | -0.899
6 | TACTGGGACGAGCACATCCTTC | -1.34
7 | TTTCTGAACAATGCTTCCCCAA | -0.747
8 | AGTCTTTTCTGAACAATGCTTC | -1.25
9 | TTCTCTTTCTTCTTCCCAGGGT | 0.483
10 | TTCTGAACAATGCTTCCCCAAA | -1.18
11 | TTTTACTGGAAGAAAATCTAGC | -0.26

The sequences below were run against ZFAND6 in the same assay as above. Conditions: shRNA.

Row | Sequence | sensor-assay potency score (higher = more potent)
12 | AAGATGTAGAGTCTAATGCTGA | -0.785
13 | TCTACCATTACTACTATTCTGT | 0.0585
14 | TAGATGAAGATGTAGAGTCTAA | -0.473
15 | TTTTCACCAACAACTACTGGAT | -0.128
16 | TTGTGTACATCTGAGTAACGGT | -0.562
17 | TAGAGTCTAATGCTGACTGGGC | -0.0965
18 | TTATTCTACCATTACTACTATT | -1.18
19 | TTCCATAAAATCCACAGCCAGT | -1.07
20 | TACTACTATTCTGTCTTTGAAG | -0.924
21 | TTCCTGCACATGAAACAGCGAT | -1.19
22 | TTTCTCAGCAGCATCGGCTTTG | -0.787
23 | TAGCATACTGAACACATGCCAT | -0.592

From the OligoGym collection
